# Most compounds without a hit are left out; they make up all but 6.7% or so of the library.
# C diff growth – blocks growth of Clostridium difficile. Clostridium difficile clinical isolate growth, OD600, 24 h; hits give low values. AID 1259249. hit rate 0.25% among 86,000. growth activity, negative = inhibition, % at 16 µg/mL (by protocol);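 active = mean growth activity at or below -80% and every replicate also at or below -80%; inconclusive = mean at or below -80% but some replicate above -80%; inactive = mean growth activity above -80%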;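 note: 0% = DMSO wells and -100% = levofloxacin 16 µg/mL wells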
# T cruzi growth-1 – T. cruzi proliferation inhibition; T. cruzi beta-gal in NIH3T3, GalScreen luminescence, 90 h; inhibition, % at 8.34 µM; hit rate 5.9% among 77,000; AID 624255;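 active = mean inhibition above about 93%, with at least 55% of replicates each passing it, limit read from the data, passing the limit was not always enough; inconclusive = only one of those two conditions holds; inactive = neither condition holds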
# Pf Dd2 growth – inhibitors of Plasmodium falciparum Dd2 growth; P. falciparum Dd2 growth, SYBR Green, 72 h; hits give low values; activity change, % at 10 µM; hit rate 2.3% among 94,000; in the data active = activity change below about -80%; inconclusive = no clear call, values can overlap the other calls
# T cruzi growth-2 – Trypanosoma cruzi proliferation inhibition. shares compounds with T cruzi growth-1. T. cruzi beta-gal in NIH3T3, GalScreen luminescence, 90 h. inhibition, % at 8.35 µM. hit rate 72% among 5,600;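 active = mean replicate inhibition above about 95% and at least 55% of replicates individually reaching it, limit read from the data; inconclusive = only one of the two criteria is met; inactive = neither criterion is met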
# T cruzi growth-3 – inhibitors of T. cruzi proliferation; shares compounds with T cruzi growth-1; T. cruzi beta-gal in NIH3T3, GalScreen luminescence, 90 h; inhibition, % at 2.09 µM; hit rate 21% among 5,600;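 active = mean inhibition above about 95%, with at least 55% of replicates also reaching it, limit read from the data; inconclusive = meets just one of the two conditions; inactive = meets neither condition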;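 note: plate controls were neutral control median for no effect and positive control median for full effect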
# NIH3T3 tox – kills mouse NIH/3T3 fibroblasts. shares compounds with T cruzi growth-1. NIH/3T3 viability, CellTiter-Glo ATP luminescence, 90 h. cytotoxicity (signal decrease), % at 8.35 µM. hit rate 14% among 5,600. AID 651742;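 active = mean signal decrease across replicates above about 35% based on untreated-well scatter, with enough replicates individually passing, limit read from the data; inconclusive = no rule stated though some were filed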;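 note: 0% = median of neutral control wells and 100% = median of positive control wells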
# 3T3 cytotox 2 – cytotoxicity in mouse NIH/3T3 fibroblasts. shares compounds with T cruzi growth-1. NIH/3T3 viability, CellTiter-Glo ATP luminescence, 90 h. inhibition, % at 24.9 µM. hit rate 56% among 5,600. AID 651744;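 active = mean loss of cell viability signal at or above a set limit, and enough replicates individually reaching it; inconclusive = meets only the mean limit or only the replicate share; inactive = meets neither condition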;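 note: 0% = median of neutral control wells and 100% = median of positive control wells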
# An asterisk follows results filed as active; ? = inconclusive; / = not tested or not shown; ! = a repeat was not active.
SMILES,C diff growth,T cruzi growth-1,Pf Dd2 growth,T cruzi growth-2,T cruzi growth-3,NIH3T3 tox,3T3 cytotox 2
C[C@@H]1CN([C@@H](C)CO)C(=O)c2cc(NC(=O)Cc3ccccc3)ccc2O[C@@H]1CN(C)Cc1ccc(-c2ccccc2)cc1,14,?,15,111*,59,12,95*
CN1C(=O)c2cc(NC(=O)NC3CCCC3)ccc2OC[C@H]2O[C@H](CC(=O)NCC3CC3)CC[C@@H]21,-12,24,14,/,/,/,/
O=C(C[C@@H]1CC[C@@H]2[C@H](COC[C@@H](O)CN2C(=O)Nc2ccc(F)cc2)O1)NC1Cc2ccccc2C1,/,28,-9,/,/,/,/
CNC[C@@H]1OCCCC[C@H](C)Oc2ccc(NC(=O)Cc3ccccc3)cc2C(=O)N([C@@H](C)CO)C[C@@H]1C,1,99*,-2,-25,-12,-26,-4
CCC(=O)N(CC1CCC1)C[C@H]1[C@H](c2ccccc2)[C@@H](CO)N1C(C)=O,-7,73,-6,/,/,/,/
C[C@@H]1CCCCO[C@@H](CN(C)C)[C@H](C)CN([C@H](C)CO)C(=O)c2cc(NS(=O)(=O)c3ccccc3)ccc2O1,-6,64,45,/,/,/,/
C[C@@H]1CN([C@H](C)CO)C(=O)c2cccc(NC(=O)Nc3ccc(F)cc3)c2O[C@@H]1CN(C)Cc1ccc(Oc2ccccc2)cc1,/,77,-23,/,/,/,/
COc1cccc(CN(C)C[C@@H]2OCc3ccccc3-c3c(n(C)c4ccccc34)C(=O)N([C@@H](C)CO)C[C@H]2C)c1,62,/,-69,/,/,/,/
COc1ccc(S(=O)(=O)N(C)C[C@H]2Oc3cc(C4=CCCC4)ccc3S(=O)(=O)N([C@H](C)CO)C[C@H]2C)cc1,2,122*,-38,103*,61,22,57*
COCc1cn(CC[C@@H]2CC[C@H](NC(=O)Nc3ccc(Cl)cc3)[C@H](CO)O2)nn1,3,-16,2,/,/,/,/
Cc1noc(C)c1NC(=O)N[C@@H]1CC[C@H](CC(=O)NCc2ccc(Cl)c(Cl)c2)O[C@H]1CO,/,-32,4,/,/,/,/
CCS(=O)(=O)N1CCC2(CC1)CN(C(=O)CN1CCOCC1)[C@@H](CO)c1c2c2ccc(OC)cc2n1C,0,/,23,/,/,/,/
Cc1noc(C)c1NC(=O)N(C)C[C@@H]1Oc2ccc(NC(=O)Nc3ccc(F)cc3)cc2CC(=O)N([C@H](C)CO)C[C@@H]1C,-10,-26,4,/,/,/,/
CC(C)CC#Cc1ccc2c(c1)O[C@@H](CN(C)Cc1ccccc1)[C@H](C)CN([C@@H](C)CO)S2(=O)=O,12,125*,-56,106*,?,49*,104*
COc1ccc(C#Cc2ccc3c(c2)[C@H]2[C@H](CCN2C(=O)c2cccc(F)c2)[C@@H](CO)N3)cc1,1,61,-61,/,/,/,/
CCCC#Cc1ccc([C@H]2[C@@H](CO)N3C(=O)CN(C(=O)c4ccc(F)cc4)C[C@@H]23)cc1,6,/,-6,/,/,/,/
CN1C(=O)c2cc(NC(=O)C3CC3)ccc2OC[C@@H]2O[C@@H](CC(=O)NCc3ccccc3F)CC[C@@H]21,-2,/,14,/,/,/,/
C[C@@H]1CCCCO[C@H](CN(C)Cc2ccccc2)[C@@H](C)CN([C@H](C)CO)C(=O)c2cc(NC(=O)Nc3ccc(F)cc3)ccc2O1,0,66,26,/,/,/,/
C[C@H](CO)N1C[C@H](C)[C@@H](CN(C)C(=O)Nc2ccc(F)cc2)OCCCC[C@H](C)Oc2ccc(NC(=O)NC3CCCCC3)cc2C1=O,-6,?,-55,109*,68,18,-27
CC(C)C#Cc1ccc([C@H]2[C@@H](C#N)N(C(=O)c3cccc(F)c3)[C@@H]2CO)cc1,0,98*,-35,99*,108*,4,38
CC(C)NC(=O)Nc1ccc2c(c1)C(=O)N([C@H](C)CO)C[C@@H](C)[C@@H](CN(C)C(=O)Nc1ccc(C(F)(F)F)cc1)OCCCC[C@@H](C)O2,45,105*,-73,104*,92,12,20
CO[C@@H]1CN(C)C(=O)c2ccc(NS(=O)(=O)c3cccc(Cl)c3)cc2OC[C@H](C)NC[C@@H]1C,/,95,7,/,/,/,/
C[C@H]1CN([C@@H](C)CO)C(=O)Cc2cc(NS(=O)(=O)c3ccc(F)cc3)ccc2O[C@H]1CN(C)Cc1ccccc1,-13,100*,-42,99*,24,-8,28
O=S(=O)(Cc1ccccc1)N1CCCCN2[C@H](C1)[C@@H](c1ccc(C#Cc3ccccc3)cc1)[C@@H]2CO,28,101*,-42,105*,112*,27,68*
CN(C)C(=O)c1ccc(-c2ccc([C@H]3[C@H](C#N)N(C(=O)C4CCC4)[C@H]3CO)cc2)cc1,0,37,-26,/,/,/,/
SMILES,C diff growth,T cruzi growth-1,Pf Dd2 growth,T cruzi growth-2,T cruzi growth-3,NIH3T3 tox,3T3 cytotox 2
C[C@H](CO)N1C[C@H](C)[C@@H](CN(C)C(=O)C2CCC2)Oc2cc(C#CC3CC3)ccc2S1(=O)=O,1,76,-35,/,/,/,/
CN(C)c1ccc2c(c1)[C@H]1C[C@H](CC(=O)NCc3cc(F)ccc3F)O[C@@H](CO)[C@H]1O2,/,4,-43,/,/,/,/
COc1ccc(S(=O)(=O)N2C[C@@H](O)COC[C@H]3O[C@H](CC(=O)N[C@@H]4CCN(Cc5ccccc5)C4)CC[C@@H]32)cc1,-11,83,/,/,/,/,/
O=C(C[C@H]1CC[C@H]2[C@@H](COC[C@H](O)CN2C(=O)Nc2ccc(C(F)(F)F)cc2)O1)NC1Cc2ccccc2C1,-90*!,121*,-30,105*,53,51*,107*
C[C@H](CO)N1C[C@H](C)[C@@H](CN(C)Cc2ccc(Oc3ccccc3)cc2)Oc2ccc(NC(=O)c3ccncc3)cc2CC1=O,1,97*,-21,111*,40,12,106*
N#C[C@@H]1[C@H](c2ccc(C#Cc3ccccc3F)cc2)[C@@H](CO)N1C(=O)C1CCC1,-11,?,-36,89,89,11,102*
CCNC[C@H]1[C@H](c2ccc(C3=CCCCC3)cc2)[C@@H](CO)N1C(=O)NC(C)C,10,71,-25,/,/,/,/
Cc1noc(C)c1S(=O)(=O)Nc1ccc2c(c1)C(=O)N([C@@H](C)CO)C[C@H](C)[C@@H](CN(C)Cc1ccc(C(F)(F)F)cc1)OCCCC[C@H](C)O2,/,103*,-8,104*,74,-5,104*
C[C@@H]1CN([C@@H](C)CO)C(=O)Cc2cc(NS(=O)(=O)c3ccccc3)ccc2O[C@H]1CN(C)Cc1ccc(C(F)(F)F)cc1,33,/,-17,/,/,/,/
Cc1ccc(S(=O)(=O)N(C)C[C@@H]2Oc3ncc(C#CCC(C)C)cc3C(=O)N([C@H](C)CO)C[C@@H]2C)cc1,-11,105*,-43,105*,61,23,64*
CO[C@@H]1CC[C@@H]2CCN(C)C(=O)[C@@H](C)[C@H](OC)CN(C)C(=O)c3cc(C#N)ccc3OC[C@@H]1O2,/,14,32,/,/,/,/
COc1ccc(CN(C)C[C@H]2Oc3c(NC(=O)c4ccc(-c5nccs5)cc4)cccc3C(=O)N([C@H](C)CO)C[C@@H]2C)cc1,13,9,-60,/,/,/,/

# Screens as filed in PubChem BioAssay.
